Screen size: about 57,000 sequences; about 2,300 (4%) were called active. No stated cut-off is given here; in the data, active = GI50 up to about 1.1 µM and inactive = higher. These entries were drawn from the full list. Results with a measured potency or affinity are listed apart.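 Cells were grown in 96-well plates and exposed to each compound for 48 hours at five concentrations; endpoints were interpolated linearly between bracketing concentrations, or set to the highest concentration if not reached. GI50 = concentration required for 50% inhibition of growth.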

The experiment has as its system SK-MEL-28. Description: NCI tumour cell line growth inhibition, 48 h.
“[Bis(aminomethyl)diethylsilane]tetrachloroplatinum(IV), CHEMBL2146203” had a GI50 of 1.72 µM.
CISPLATIN, CHEMBL11359 showed a GI50 of 4.43 µM.
The substance “[Bis(aminomethyl)tetramethylenesilane]dichloropaltinum(II), CHEMBL2146205” gave a GI50 of 20.3 µM.
Substance “[Bis(aminomethyl)pentamethylenesilane]dichloropaltinum(II), CHEMBL2146202” had a GI50 of 3.85 µM.
As to “[Bis(aminomethyl)ethylmethylsilane]tetrachloroplatinum(IV), CHEMBL2146192”, the GI50 is 2.76 µM.
Under “[Bis(aminomethyl)pentamethylenesilane]tetrachloropaltinum(IV), CHEMBL2146204” stands 1.23 µM; under “cis-Bis[[(trimethylsilyl)methyl]amino]tetrachloroplatinum(IV), CHEMBL2146191”, 2.86 µM; under “[Bis(aminomethyl)dimethylsilane]tetrachloroplatinum(IV), CHEMBL2146190”, 10.2 µM.
The substance “[Bis(aminomethyl)tetramethylenesilane]tetrachloropaltinum(IV), CHEMBL2146189” registered a GI50 of 2.85 µM.
Substance “mu-(1,7-nanodiamine-N,N')bis-(cis-aminedichloroplatimum (II)), CHEMBL2146215” came in with a GI50 of 10.2 µM.
The value for “[Bis(aminomethyl)dimethylsilane]dichloroplatinum (II), CHEMBL2146201” was 21.6 µM.

For the origin of these results see ChEMBL document CHEMBL1201862, “PubChem BioAssay data set” (2004).
